Data published in PubChem BioAssay (Tox21).
Results filed as inconclusive are left out. A call without a number means that no potency is given here. Calls of active or inactive are those of the source. Unless noted, the call rests on the fitted dose curve.

Assays:
[1] = Nuclear factor erythroid 2-related factor 2/antioxidant responsive element (Nrf2/ARE) small molecule agonists: qHTS cell viability counter screen in human keratinocytes (AID 1919968; active means well fitted curve in the direction sought with a large enough effect in the repeat runs; an effect the other way counts as inactive or inconclusive; further: nearly all actives have a fitted effect of over 55% in size; further: potency means the concentration at half of the fitted maximal effect)
Outline: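 Cytotoxicity was multiplexed with the Nrf2/ARE luciferase assay in the same wells. Stably transfected HaCaT keratinocytes were treated with test compounds for 23 h at 37 C. Cell viability was then measured by CellTiter-Fluor fluorescence.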

[2] = Nuclear factor erythroid 2-related factor 2/antioxidant responsive element (Nrf2/ARE) small molecule agonists: luciferase reporter gene qHTS assay in human keratinocytes (AID 1919969); further: nearly all actives have a fitted effect of over 35% in size; further: potency means the concentration at half of the fitted maximal effect
[3] = target: KiSS-1 receptor (Homo sapiens) (UniProt Q969F8); test: Human kisspeptin (KISS1R) small molecule agonists, calcium flux assay in KISS1R-HEK293 cells (AID 1920064; active means well fitted curve in the direction sought with a large enough effect in the repeat runs; an effect the other way counts as inactive or inconclusive)
Sequence of KiSS-1 receptor (Homo sapiens) (Q969F8 whole entry, looked up): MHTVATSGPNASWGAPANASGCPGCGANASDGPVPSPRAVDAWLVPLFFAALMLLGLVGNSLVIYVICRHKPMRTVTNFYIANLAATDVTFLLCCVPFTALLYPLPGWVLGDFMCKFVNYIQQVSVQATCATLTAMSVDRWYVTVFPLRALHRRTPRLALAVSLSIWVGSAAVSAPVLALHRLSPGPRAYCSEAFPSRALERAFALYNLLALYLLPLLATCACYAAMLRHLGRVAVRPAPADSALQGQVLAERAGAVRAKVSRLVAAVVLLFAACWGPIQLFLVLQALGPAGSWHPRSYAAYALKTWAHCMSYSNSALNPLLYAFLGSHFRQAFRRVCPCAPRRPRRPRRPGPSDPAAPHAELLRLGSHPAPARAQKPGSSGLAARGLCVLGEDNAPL
Outline: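 Agonist activity is monitored as intracellular calcium rise in engineered HEK293 cells carrying human KISS1R. Cells are dye-loaded for 1 h at 37 C before compound addition, and fluorescence is recorded for 3 min.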

[4] = G protein-coupled receptor (GPCR) small molecule agonists, calcium flux assay: HEK293 wild type cell line counter screen (AID 1920065)
Outline: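 Seed cells, incubate 18 h (37 C, 5% CO2); add calcium dye, 1 h at 37 C; pin-transfer compounds, ATP control or DMSO; read fluorescence 480/540 nm each second for 3 min.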

[5] = p53 small molecule agonists, cell-based qHTS assay with human liver microsomes (AID 1963577);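 further: p53 response element beta-lactamase reporter cells with liver microsomes plus NADPH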
Outline: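 Steps: plate p53RE-bla cells, incubate 5 h at 37 C; add compound in DMSO; add microsomes (0.5 mg/mL final) and NADPH (0.5 mg/mL final); incubate 16 h at 37 C; add LiveBLAzer, 2 h RT; read fluorescence.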

[6] = p53 small molecule agonists, cell-based qHTS assay with human liver microsomes: qHTS cell viability counter screen (AID 1963579); further: nearly all actives have a fitted effect of over 45% in size; further: potency means the concentration at half of the fitted maximal effect
Outline: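 After the 460/530 nm beta-lactamase read, CellTiter-Glo was added to the same wells and luminescence measured after 30 min at room temperature, giving viability of p53RE-bla cells treated 16 h with compounds plus microsomes and NADPH.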

[7] = p53 small molecule agonists, cell-based qHTS assay with rat liver microsomes: qHTS cell viability counter screen (AID 1963580); further: nearly all actives have a fitted effect of over 45% in size
Outline: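 Luminescent ATP readout (CellTiter-Glo, 30 min at room temperature) reports viability of p53RE-bla HCT-116 cells after 16 h at 37 C with test compounds under metabolic activation by rat liver microsomes and NADPH at 0.5 mg/mL final each.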

[8] = p53 small molecule agonists, cell-based qHTS assay: qHTS cell viability counter screen (AID 1963581); further: nearly all actives have a fitted effect of over 45% in size
Outline: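 Viability was counter-screened in parallel with the p53 agonist reporter by measuring intracellular ATP luminescence in the same HCT-116 p53RE-bla wells after 16 h compound treatment at 37 C.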

[9] = p53 small molecule agonists, cell-based qHTS assay (AID 1963582; active means well fitted activation curve with a large enough effect in the signal ratio in the repeat runs, not every such curve was filed as active; the % refers to the signal ratio; further: potency means the concentration at half of the fitted maximal effect)
Outline: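 Cells carrying a p53-responsive bla reporter are treated with test compounds for 16 h at 37 C; beta-lactamase activity is then detected with LiveBLAzer B/G FRET substrate after 2 h at room temperature.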

[10] = target: 5-hydroxytryptamine receptor 2A (Homo sapiens) (UniProt P28223); test: 5-hydroxytryptamine receptor 2A (HTR2A) small molecule agonists, cell-based qHTS assay (AID 1963587); further: nearly all actives have a fitted effect of over 30% in size; further: potency means the concentration at half of the fitted maximal effect
Sequence of 5-hydroxytryptamine receptor 2A (Homo sapiens) (P28223 whole entry, looked up): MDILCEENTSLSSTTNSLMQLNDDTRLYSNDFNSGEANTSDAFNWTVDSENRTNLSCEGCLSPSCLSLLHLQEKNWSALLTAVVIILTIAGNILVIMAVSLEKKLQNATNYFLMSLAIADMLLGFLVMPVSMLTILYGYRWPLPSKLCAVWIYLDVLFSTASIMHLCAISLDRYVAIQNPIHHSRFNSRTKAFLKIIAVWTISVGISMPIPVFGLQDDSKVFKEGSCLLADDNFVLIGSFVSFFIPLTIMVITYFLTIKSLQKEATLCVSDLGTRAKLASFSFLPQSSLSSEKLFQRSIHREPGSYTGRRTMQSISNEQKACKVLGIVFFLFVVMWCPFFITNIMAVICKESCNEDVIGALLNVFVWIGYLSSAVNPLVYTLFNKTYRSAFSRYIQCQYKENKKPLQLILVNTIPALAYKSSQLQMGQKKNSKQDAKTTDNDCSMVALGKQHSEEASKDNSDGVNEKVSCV
Outline: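 HTR2A-CHO cells, plated 18 h at 37 C/5% CO2, dye-loaded 1 h at 37 C; compounds in DMSO added by pin tool (agonist mode). Intracellular calcium flux read as kinetic fluorescence on FDSS over 2 min at 1 s intervals.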

[11] = target: Muscarinic acetylcholine receptor M1 (Homo sapiens) (UniProt P11229); test: Cholinergic receptor muscarinic 1 (CHRM1) small molecule antagonists, cell-based qHTS assay (AID 1963588); further: nearly all actives have a fitted effect of over 40% in size; further: potency means the concentration at half of the fitted maximal effect
Sequence of Muscarinic acetylcholine receptor M1 (Homo sapiens) (P11229 whole entry, looked up): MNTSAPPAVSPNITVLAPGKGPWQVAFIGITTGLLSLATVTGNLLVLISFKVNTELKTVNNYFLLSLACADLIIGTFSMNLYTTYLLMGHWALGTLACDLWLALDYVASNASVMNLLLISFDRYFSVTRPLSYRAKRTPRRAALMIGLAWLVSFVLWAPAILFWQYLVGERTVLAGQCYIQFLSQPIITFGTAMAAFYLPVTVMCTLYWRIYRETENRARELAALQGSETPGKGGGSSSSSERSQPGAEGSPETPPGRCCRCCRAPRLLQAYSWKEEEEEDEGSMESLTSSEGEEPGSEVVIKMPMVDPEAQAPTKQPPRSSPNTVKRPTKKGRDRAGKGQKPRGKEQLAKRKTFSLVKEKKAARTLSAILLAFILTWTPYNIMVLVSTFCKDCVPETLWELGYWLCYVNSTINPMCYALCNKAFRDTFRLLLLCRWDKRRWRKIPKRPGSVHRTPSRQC
Outline: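 Compounds were tested at 15 concentrations in three independent runs. Dye-loaded CHRM1-CHO cells were exposed 5 min at room temperature before stimulation by acetylcholine added at 50nM. Intracellular calcium was read kinetically on FDSS for 3 min.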

[12] = target: Muscarinic acetylcholine receptor M1 (Homo sapiens) (UniProt P11229); test: Cholinergic receptor muscarinic 1 (CHRM1) small molecule agonists, cell-based qHTS assay (AID 1963589); further: nearly all actives have a fitted effect of over 35% in size
Outline: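 Cells were plated and incubated 18 h at 37 C/5% CO2, loaded with calcium dye for 1 h at 37 C, then treated with compounds in DMSO. Fluorescence was recorded kinetically at 1 sec intervals.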

[13] = cAMP Responsive Elements (CRE) small molecule agonists, cell-based qHTS assay (AID 1963590)
Outline: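 Cells carrying a CRE-driven beta-lactamase reporter (HEK 293T) are seeded, incubated overnight (18 h), and treated with test compounds for 3 h at 37 C; reporter activity is then detected with a FRET substrate after 2 h at room temperature.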

[14] = cAMP Responsive Elements (CRE) small molecule antagonists, cell-based qHTS assay (AID 1963591; active means well fitted inhibition curve with a large enough effect in the signal ratio in the repeat runs, not every such curve was filed as active; the % refers to the signal ratio)
Outline: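 Cells (CRE-bla HEK 293T, DMEM with 10% dialyzed FBS and 25 mM HEPES) are seeded and incubated 18 h. Compounds are added with NKH477 agonist at 0.25 uM final for 3 h, then FRET substrate for 2 h.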

[15] = target: Beta-2 adrenergic receptor (Homo sapiens) (UniProt P07550); test: Adrenergic beta2 receptor (ADRB2) small molecule antagonists, cell-based qHTS assay (AID 1963592); further: nearly all actives have a fitted effect of over 50% in size; further: potency means the concentration at half of the fitted maximal effect
Sequence of Beta-2 adrenergic receptor (Homo sapiens) (P07550 whole entry, looked up): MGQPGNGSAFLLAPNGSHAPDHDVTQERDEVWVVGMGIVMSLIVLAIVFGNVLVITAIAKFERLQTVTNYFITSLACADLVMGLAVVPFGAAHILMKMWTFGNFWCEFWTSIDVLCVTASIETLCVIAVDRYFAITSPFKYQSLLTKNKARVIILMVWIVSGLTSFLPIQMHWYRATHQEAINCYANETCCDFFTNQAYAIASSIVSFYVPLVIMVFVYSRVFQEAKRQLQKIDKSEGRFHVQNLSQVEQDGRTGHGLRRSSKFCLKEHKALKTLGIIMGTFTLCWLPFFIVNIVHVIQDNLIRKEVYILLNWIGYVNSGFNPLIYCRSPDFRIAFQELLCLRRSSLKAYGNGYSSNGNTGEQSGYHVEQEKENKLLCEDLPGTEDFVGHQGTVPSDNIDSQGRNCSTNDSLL
Outline: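 Assay format: CHO-ADRB2 cells, 18-20hr seeding at 37C/5% CO2, then compound plus 1nM isoproterenol agonist mix for 0.5hr RT. Homogeneous time-resolved fluorescence cAMP detection after 1hr, expressed as 665/615 nm ratio.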

[16] = target: D(2) dopamine receptor (Homo sapiens) (UniProt P14416); test: Dopamine D2 receptor (DRD2) small molecule agonists, cell-based qHTS assay (AID 1963594); further: nearly all actives have a fitted effect of over 35% in size
Sequence of D(2) dopamine receptor (Homo sapiens) (P14416 whole entry, looked up): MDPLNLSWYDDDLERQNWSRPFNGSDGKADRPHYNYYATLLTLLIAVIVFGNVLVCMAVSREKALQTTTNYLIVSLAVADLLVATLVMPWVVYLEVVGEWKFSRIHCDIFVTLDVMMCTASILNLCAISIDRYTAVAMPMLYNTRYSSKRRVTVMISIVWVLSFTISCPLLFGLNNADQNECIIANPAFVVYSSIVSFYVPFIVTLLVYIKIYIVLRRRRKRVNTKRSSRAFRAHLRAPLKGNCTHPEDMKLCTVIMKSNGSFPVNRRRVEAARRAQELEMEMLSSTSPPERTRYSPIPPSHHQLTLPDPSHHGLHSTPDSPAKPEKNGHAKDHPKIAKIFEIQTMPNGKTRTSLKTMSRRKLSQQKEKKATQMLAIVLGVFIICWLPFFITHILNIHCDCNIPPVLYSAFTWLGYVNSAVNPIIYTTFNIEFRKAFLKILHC
Outline: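 HEK293 cells stably expressing DRD2 were cultured 24 h at 37 C, then given Ro20-1724 (0.1 mM final) and compounds for 10 min at room temperature. NKH477 (200nM) was then added for 30 min. cAMP was read by HTRF.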

[17] = target: D(2) dopamine receptor (Homo sapiens) (UniProt P14416); test: Dopamine D2 receptor (DRD2) small molecule antagonists, cell-based qHTS assay (AID 1963595; active means well fitted inhibition curve with a large enough effect in the signal ratio in the repeat runs, with a control signal flat; the % refers to the signal ratio)
Outline: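 Antagonist mode in DRD2-HEK293 cells: after compound addition with 0.1 mM Ro20-1724, cells received quinpirole (12 nM) and NKH477 (200 nM) for 30 min at room temperature; HTRF cAMP read after 1 h detection.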

[18] = p53 small molecule agonists, cell-based qHTS assay with rat liver microsomes (AID 1963578)
Outline: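 Metabolic activation is supplied by rat liver microsomes with NADPH (each 0.5 mg/mL final). p53RE-bla cells incubate with compound 16 h at 37 C; reporter activity is measured by LiveBLAzer fluorescence.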

[19] = target: Gonadotropin-releasing hormone receptor (Homo sapiens) (UniProt P30968); test: Human gonadotropin-releasing hormone receptor (GnRHR) small molecule agonists, calcium flux assay in GnRHR-HEK293 cells (AID 1920063); further: nearly all actives have a fitted effect of over 35% in size
Sequence of Gonadotropin-releasing hormone receptor (Homo sapiens) (P30968 whole entry, looked up): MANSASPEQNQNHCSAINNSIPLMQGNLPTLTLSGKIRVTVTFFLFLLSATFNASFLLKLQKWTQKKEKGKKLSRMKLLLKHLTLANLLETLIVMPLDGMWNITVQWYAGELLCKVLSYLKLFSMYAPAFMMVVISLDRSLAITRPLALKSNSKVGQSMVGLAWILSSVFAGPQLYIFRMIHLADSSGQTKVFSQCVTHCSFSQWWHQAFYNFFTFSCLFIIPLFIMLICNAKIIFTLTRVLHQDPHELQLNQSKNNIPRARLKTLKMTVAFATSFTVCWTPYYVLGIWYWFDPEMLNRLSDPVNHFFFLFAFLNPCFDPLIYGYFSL
Outline: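 Agonist activity was measured as intracellular calcium flux in HEK293 cells engineered to stably express human GnRHR. After dye loading for 1 hour at 37 C, compounds in DMSO were added and fluorescence was followed for 3 minutes.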

[20] = target: 5-hydroxytryptamine receptor 2A (Homo sapiens) (UniProt P28223); test: 5-hydroxytryptamine receptor 2A (HTR2A) small molecule antagonists, cell-based qHTS assay (AID 1963586); further: nearly all actives have a fitted effect of over 45% in size; further: potency means the concentration at half of the fitted maximal effect
Outline: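 CHO cells stably expressing human HTR2A were plated for 18 h at 37 C, then loaded with calcium dye for 1 h. Compounds were preincubated 5 min at room temperature before DOI (4 nM solution) was added. Kinetic fluorescence was read for 3 min.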

SMILES	Potency [1]	Potency [2]	Potency [3]	Potency [4]	Potency [5]	Potency [6]	Potency [7]	Potency [8]	Potency [9]	Potency [10]	Potency [11]	Potency [12]	Potency [13]	Potency [14]	Potency [15]	Potency [16]	Potency [17]	Potency [18]	Potency [19]	Potency [20]
NP(N)(=O)NC(=O)c1ccc(F)cc1	inactive	inactive	inactive	inactive	inactive	inactive	inactive	inactive	inactive	inactive	inactive	inactive	inactive	inactive	inactive	inactive	inactive	–	–	–
C[C@H]1CNCCc2ccc(Cl)cc21	inactive	inactive	inactive	inactive	inactive	inactive	inactive	inactive	inactive	–	–	inactive	inactive	inactive	23.7 µM (active)	inactive	inactive	inactive	–	–
CCCC[N+](=O)[O-]	inactive	inactive	–	inactive	–	–	inactive	–	–	–	inactive	inactive	inactive	inactive	inactive	inactive	inactive	–	inactive	inactive
CCC(Cl)CCl (configuration not stated)	inactive	inactive	–	inactive	–	inactive	–	–	–	inactive	–	inactive	inactive	inactive	inactive	inactive	inactive	–	inactive	inactive
O=C(N/N=C/c1ccc([N+](=O)[O-])o1)c1cc([N+](=O)[O-])cc([N+](=O)[O-])c1O	inactive	29.8 µM (active)	inactive	inactive	inactive	–	inactive	inactive	inactive	–	–	–	–	inactive	–	inactive	inactive	inactive	–	–
CC(=O)CN(CC(C)=O)N=O	inactive	inactive	inactive	inactive	inactive	inactive	inactive	–	inactive	inactive	inactive	inactive	inactive	inactive	inactive	inactive	inactive	inactive	–	inactive
CC1=C2C[C@H]3[C@@H](CC=C4C[C@@H](O)CC[C@@]43C)[C@@H]2CC[C@]12O[C@@H]1C[C@H](C)CN[C@H]1[C@H]2C	11.9 µM (active)	inactive	inactive	inactive	inactive	inactive	inactive	inactive	inactive	–	–	inactive	inactive	inactive	inactive	inactive	inactive	inactive	–	inactive
OP(O)c1ccccc1	inactive	inactive	inactive	inactive	inactive	inactive	inactive	inactive	inactive	inactive	inactive	inactive	–	–	inactive	–	inactive	–	–	inactive
[CH3][Hg][Cl]	6.09 µM (active)	2.43 µM (active)	inactive	inactive	inactive	inactive	–	inactive	36.3 µM (active)	38.8 µM (active)	–	inactive	–	inactive	–	inactive	inactive	inactive	–	inactive
Oc1ccc(C(=C(Cl)Cl)c2ccc(O)cc2)cc1	68.5 µM (active)	inactive	inactive	inactive	inactive	51.2 µM (active)	inactive	–	inactive	–	–	inactive	inactive	–	–	inactive	inactive	inactive	–	inactive
CCC(=O)C(CCN(C)C)(c1ccccc1)c1ccccc1	inactive	inactive	–	–	inactive	inactive	inactive	inactive	inactive	inactive	11.6 µM (active)	inactive	–	–	inactive	inactive	inactive	inactive	inactive	16.3 µM (active)
CCN(CC)C(=O)[C@@H]1C=C2c3cccc4[nH]cc(c34)C[C@H]2N(C)C1	inactive	inactive	inactive	inactive	inactive	inactive	inactive	inactive	inactive	–	inactive	–	–	–	–	–	–	inactive	–	inactive
CN(C)CCc1c[nH]c2ccc(O)cc12	inactive	67 µM (active)	–	–	inactive	inactive	inactive	inactive	inactive	–	inactive	inactive	inactive	inactive	–	–	–	inactive	inactive	inactive
N[C@@H](Cc1ccc(Oc2cc(I)c(O)c(I)c2)c(I)c1)C(=O)O	inactive	inactive	inactive	inactive	inactive	inactive	inactive	inactive	inactive	–	inactive	inactive	inactive	inactive	–	inactive	inactive	inactive	–	–
O=[N+]([O-])c1ccc2c3c(cccc13)CC2	inactive	inactive	inactive	inactive	inactive	inactive	inactive	inactive	inactive	inactive	–	inactive	inactive	–	inactive	inactive	inactive	–	–	inactive
C1CCC(C2CCCCC2)CC1	inactive	inactive	–	inactive	–	inactive	–	inactive	–	inactive	inactive	inactive	–	–	inactive	inactive	inactive	–	inactive	inactive
CCCSP(=S)(OCC)Oc1ccc(Cl)cc1Cl (configuration not stated)	inactive	61.1 µM (active)	–	inactive	–	inactive	–	inactive	–	inactive	inactive	inactive	inactive	inactive	inactive	inactive	inactive	–	inactive	inactive
N[C@@H]1C[C@H]1c1ccccc1	inactive	inactive	inactive	inactive	inactive	inactive	inactive	inactive	inactive	8.49 µM (active)	inactive	inactive	inactive	–	inactive	inactive	inactive	inactive	–	–
Cc1c([N+](=O)[O-])cc2c(c1[N+](=O)[O-])C(C)(C)CC2(C)C	inactive	48.6 µM (active)	inactive	inactive	inactive	inactive	inactive	inactive	inactive	inactive	inactive	inactive	inactive	–	inactive	inactive	inactive	inactive	–	inactive
Cc1ccc(OP(=O)(Oc2ccccc2)Oc2ccccc2)cc1	inactive	inactive	–	–	–	inactive	inactive	inactive	–	inactive	inactive	inactive	–	inactive	inactive	inactive	inactive	–	inactive	inactive
Cc1ccccc1	inactive	inactive	–	–	inactive	–	inactive	inactive	inactive	–	–	–	–	–	–	–	–	inactive	–	–
C=C(Cl)Cl	inactive	inactive	inactive	inactive	–	inactive	inactive	inactive	inactive	–	–	–	–	inactive	inactive	inactive	inactive	inactive	–	–
CCc1ccccc1N	inactive	inactive	inactive	inactive	–	inactive	inactive	inactive	–	inactive	inactive	inactive	inactive	inactive	inactive	inactive	inactive	–	–	inactive
CCN(CC)CCc1c[nH]c2ccccc12	inactive	inactive	inactive	–	inactive	inactive	inactive	–	–	0.0091 µM (active)	inactive	inactive	inactive	inactive	inactive	inactive	inactive	inactive	–	–
